# Laboratory results taken from ChEMBL document CHEMBL4513216, “Probing the Open Global Health Chemical Diversity Library for Multistage-Active Starting Points for Next-Generation Antimalarials” (ACS Infect Dis, 2020).
# Hit rate of the full screen: of about 65,000 compounds, about 2,100 (3.2%) showed an effect of 50% or more. The median lay at about -52%. For the sample, strong results were picked, then their nearest neighbours and some compounds at random.
# Test system: Plasmodium falciparum
# Assay: Screen against P. falciparum Asexual Blood Stage (ABS), at 5uM
# Assay type: functional, Dd2
# Details: tested at 5 uM
row,SMILES,INHIBITION [%]
1,Cc1noc(C)c1CNC(=O)N1CCC(OCC2CC2)CC1,-65.8
2,CC(C)CCN1C(=O)c2ccc(C(=O)NCCc3c[nH]cn3)cc2C1=O,-19.2
3,CCCNC(=O)C1CCCN(c2ccc3nncn3n2)C1 (stereo not given),-47.2
4,NC(=O)c1cccc(C2CCN(c3ncccn3)CC2)n1,-58
5,Cc1ccc(C(C)C(=O)N2CCCN(Cc3cscn3)CC2)cc1 (stereo not given),57
6,Cn1c(=O)cc(C(=O)NC(Cc2ccsc2)c2cccnc2)[nH]c1=O (stereo not given),-41.8
7,CCN1C[C@@H]2CN(S(=O)(=O)c3cccs3)C[C@@H]2C1=O,64.6
8,CC(C)NC(=O)Nc1ccc(CNCc2ccc(OC(F)F)cc2)cc1,-97.1
9,Cc1nn(C)c(N2CCOCC2)c1CNCc1cscn1,56.6
10,CN(Cc1ccccc1)CC(O)Cn1cnc2sccc2c1=O (stereo not given),62.1
11,Cc1ccnc(N2CCC(OCCN3CCCCC3)C2)n1 (stereo not given),-83.8
12,O=C(Cc1ccccc1)NCCNCc1cccc(O)c1,6.4
13,O=C1CC[C@H]2CN(Cc3ccc(Cl)s3)CC[C@H]2N1CCc1c[nH]cn1,66.6
14,COCc1ccccc1CNC(=O)CN1CCCC1c1noc(C)n1 (stereo not given),51.2
15,O=C1[C@H]2CN(c3ncccn3)C[C@H]2CN1CC1CC1,-51.9
16,CCN1CCCC(CN(C)c2nccc(-c3ccc(C)nc3C)n2)C1 (stereo not given),26.3
17,O=C(NCc1cccnc1)[C@H]1CC[C@@H]2[C@@H](CCN2c2ncccn2)O1,41.4
18,Cc1ccc(CN2CCOCC3(C2)CN(c2ccc(C)s2)C(=O)CO3)o1 (stereo not given),-71.8
19,Cc1ccccc1OCC1CCCN(c2cc(N)nc(N)n2)C1 (stereo not given),44.5
20,CCN1CCN(C)C(=O)C12CCN(Cc1ccsc1)CC2,-35.5
21,O=C(CCc1ccccc1F)NS(=O)(=O)c1ccc2c(c1)OCCO2,-17.8
22,Cc1nnc2ccc(N3CCC(C(=O)Nc4nccs4)CC3)nn12,-16.3

row,SMILES,INHIBITION [%]
1,N[C@@H]1c2ccccc2C2(CCN(c3cccc(C(F)(F)F)n3)CC2)[C@H]1O,-35.9
2,Cc1ccc(C(=O)N2CCCCC2CN(C)C)cc1 (stereo not given),-58.9
3,O=C(Cn1cc(I)cn1)N1CCCCCC1,-34.7
4,CCn1ncc(-c2cc(C(F)(F)F)nc(N3CCC(N)CC3)n2)c1C,65.2
5,Cc1ccc(-n2ncc3c2CCCC3N)cc1C (stereo not given),7.06
6,Cc1cc(C[C@@H]2CCC[C@H]2NCc2ccccc2C(F)(F)F)on1,15.6
7,CN(C)CC1(O)CCCN(C(=O)CCn2cc(Cl)cn2)C1 (stereo not given),-101
8,O=C(NCc1cc[nH]n1)NCC(c1ccc(F)cc1)N1CCOCC1 (stereo not given),-39
9,CN(C)Cc1cc(C2CCCN(S(=O)(=O)c3cccc(Cl)c3)C2)nn1C (stereo not given),56.5
10,COCCN(C)C(=O)c1nc2c(s1)CCCN2c1ccc(C)nn1,-53.3
11,Nc1nc2c(c(NC(Cn3cccn3)c3ccccc3)n1)CCNCC2 (stereo not given),-40.8
12,O=C(C1CCOCC1)N1C[C@H]2CCC[C@@]2(COCc2ccccn2)C1,-15.1
13,N#CCCN(C(=O)CN1CCCC1Cc1ccccc1)c1ccccc1 (stereo not given),22.1
14,Cc1nn(C)c(Cl)c1C1CCCN1CC(=O)NC1CCCC1 (stereo not given),13
15,CC1=C[C@@H](CC#N)[C@H](C(C)C)C[C@H]1CC(=O)N1CCN(CCO)CC1,40
16,COCCC(=O)N1C[C@H]2CN(Cc3cccnc3)C(=O)[C@H]2C1,-55.2
17,CC1(C)CC(n2cc3nc(N4CCOCC4)[nH]cc-3c2=O)CC(C)(C)N1,-53.2
18,CN(Cc1ccc2c(c1)OCCO2)Cc1nnnn1-c1ccccc1,-39.1
19,CN(CC1CC1)c1ccc2ccc(C(=O)NCCc3ccccc3)cn12,-46.3
20,CC(C)OCc1ncn2c1CN(Cc1ccoc1)CCC2,-4.62
21,COc1cc(C)sc1C(=O)NCCC(=O)N(C)Cc1ccccc1,59.3
22,Cc1csc(N2CCN(CC(=O)Nc3ccncc3)CC2C)n1 (stereo not given),-32.7

row,SMILES,INHIBITION [%]
1,O=C(c1nn[nH]c1Nc1ccc(Cl)cc1)N1CCCCCC1,23.3
2,Cc1ccc(C(=O)N2CCC(c3n[nH]c(C4CC4)n3)CC2)cc1F,-91.9
3,CC1CCCN(CCNC(=O)c2ccn(-c3ccccc3)n2)C1 (stereo not given),50.8
4,CNC(=O)CN1CCOCC2(CCCN(Cc3ccoc3)C2)C1 (stereo not given),33.7
5,CN(C)c1ccccc1CN1CCCC(N2CCCC2=O)C1 (stereo not given),-44.5
6,Cc1ccc(-c2nc(CN3CCc4c(ncn4C)C3)cs2)o1,-159
7,Cc1ccc(CNC(=O)c2cc(Cn3ccnc3C(C)C)[nH]n2)o1,-76.4
8,Clc1cc(NCc2ncc[nH]2)nc2[nH]ccc12,-48.4
9,CCC(CN1CCCC1)NC(=O)Cc1c(C)[nH]c2cc(C)cc(C)c12 (stereo not given),61.6
10,c1cc(N2CCC3(COCc4cnc(NCC5CC5)nc43)C2)ncn1 (stereo not given),-14.7
11,Cc1ccc2cccc(S(=O)(=O)N(C)C3CCCN(C)C3)c2n1 (stereo not given),33.8
12,COC(=O)[C@H]1C[C@@H](O)CCN1S(=O)(=O)c1cc(C)c(Cl)cc1C,-190
13,Cc1cnc(N2CCn3c(CN4CCOCC4)nnc3C2)nc1,-56.3
14,O=C(NCc1cc(Br)cs1)Nc1cn[nH]c1,-116
15,Cc1cc(-c2cc(S(=O)(=O)N3C[C@H](C4CC4)[C@@H](N)C3)c(C)s2)[nH]n1,62.6
16,CNC(=O)c1cn[nH]c1C1(C)CCCN(Cc2ccccn2)C1 (stereo not given),61.9
17,O=C(NCC1CCCCC1)NC1CCCc2c1cnn2CCO (stereo not given),-133
18,CCOc1ccc(CN(CCC#N)CCN2CCOCC2)cc1OC,-99
19,O=C(CN1CCc2sccc2C1)Nc1ccnc2ccnn12,-83.1
20,CN(C)c1nc(O)cc(C2CCN(C(=O)Cc3ccccn3)C2)n1 (stereo not given),-107
21,CCOC(=O)C1CN(CC2CC2)Cc2ncn(CC)c21 (stereo not given),14
